From PubChem BioAssay (NCATS)
“And” between values parts separate entries of the source, which are not always exact repeats. Equal values may be shown once. Inconclusive results are not listed. Where a call stands in place of a potency, no number is given. The source made the active and inactive calls. Calls follow the shape of the dose curve; as a rule, active = well fitted activation curve with a large enough effect in the signal ratio; inconclusive = small, poorly fitted or top-dose-only effect, or effect the other way, or a change in a side signal; inactive = flat fitted curve, though single readings scatter; the % refers to the signal ratio.
Potency is read from the fitted curve at half-maximal effect.

Experiment: qHTS assay for small molecule agonists of the antioxidant response element (ARE) signaling pathway (AID 651741)
Details: HepG2 ARE-bla reporter, beta-lactamase FRET ratio, 16 h; series mostly up to 96 µM
Source text: National Center for Advancing Translational Sciences [NCATS]
NIH Chemical Genomics Center [NCGC]
U.S. Environmental Protection Agency [EPA]
National Institutes of Environmental Health Sciences [NIEHS]
National Toxicology Program [NTP]
Oxidative stress has been implicated in the pathogenesis of a variety of diseases ranging from cancer to neurodegeneration. The antioxidant response element (ARE) signaling pathway plays an important role in the amelioration of oxidative stress. The CellSensor ARE-bla HepG2 cell line (Invitrogen) can be used for analyzing the Nrf2/antioxidant response signaling pathway. Nrf2 (NF-E2-related factor 2) and Nrf1 are transcription factors that bind to AREs and activate these genes. The CellSensor ARE-bla Hep G2 cell line contains a beta-lactamase reporter gene under control of the Antioxidant Response Element (ARE) stably integrated into HepG2 cells. The activation of the report gene under culture conditions can be detected by fluorescence intensity. This cell line can be used to screen chemicals in a 1536-well plate format and to identify agonists that induce oxidative stress.
The ARE-bla cells were dispensed at 2,000 cells/5 ul/well in 1536-well black wall/clear bottom plates using a Multidrop dispenser. After the assay plates were incubated at a 37 C/5% CO2 incubator for 5 hours, 23 nL of compounds dissolved in DMSO, positive controls or DMSO only was transferred to the assay plate by a pin tool. The plates were incubated at 37 C for 16 hours. After 1 uL of LiveBLAzer B/G FRET substrate was added using a Flying Reagent Dispenser, the plates were incubated at room temperature for 2 hours, and fluorescence intensity was measured by an Envision plate reader.
For `CCCCC/C=C\C/C=C\CCCCCCCC(=O)O`, the Potency was “inactive”. In the case of `CCCCCCCC(=O)O`, the Potency is reported as “inactive”. In the case of `CCCCC(CC)COC(=O)CC(C(=O)OCC(CC)CCCC)S(=O)(=O)O` (stereo not drawn), the Potency is reported as 43.3 µM (active). With `CC(O)CO` (stereo not drawn) the Potency was “inactive”. In the case of `CC1=C2[C@@H]([C@H](C)CC[C@H]2/C=C(\C)C(=O)O)[C@H](O)C1`, the Potency is reported as “inactive”. With `CCOc1ccc2c(c1)C(C)=CC(C)(C)N2` the Potency was 27.3 µM (active). With `CC(C)=O` the Potency was “inactive”. In the case of `CC1=C(/C=C/C(C)=C/C=C/C(C)=C/CO)C(C)(C)CCC1`, the Potency is reported as 68.6 µM (active) and 42.2 µM (active). For `Nc1ccn([C@H]2CS[C@@H](CO)O2)c(=O)n1`, the Potency was “inactive”. With `IC(I)I` the Potency was 68.6 µM (active). For `O=S(=O)(O)O`, the Potency was “inactive”. With `CCCCCCCC/C=C\CCCCCCCC(=O)O` the Potency was “inactive”. With `Cc1ccccc1` the Potency was “inactive”.
